# Data from article PMC11062922 (Nature Chemical Biology, 2023).
# Like-named read-outs stand apart in the source and are kept apart here.
# Key:
# Set-up in all cases: species or system human, MV4-11 + K-562 + COLO205 + SK-N-BE2 + OVCAR-8
# [1] = system: CDK6; conditions: read-out: apparent Kd; compound concentrations:100 nM and 1000 nM (sheet 'Samples'); n = 1
# [2] = system: CDKL5; conditions: read-out: apparent Kd; compound concentrations:100 nM and 1000 nM (sheet 'Samples'); n = 1
# [3] = system: T1, DJA1; conditions: read-out: apparent Kd; compound concentrations:100 nM and 1000 nM (sheet 'Samples'); n = 1
# T1 construct: gene DNAJA1
# [4] = system: DYRK1A; conditions: read-out: apparent Kd, n = 1
# [5] = system: MAPK14; conditions: read-out: apparent Kd, n = 1
# [6] = system: CLK1; conditions: read-out: apparent Kd; compound concentrations: 100 nM and 1000 nM (sheet 'Samples'), CATDS: 0.24190894696409601; n = 1
# [7] = system: CLK2; conditions: read-out: apparent Kd; compound concentrations: 100 nM and 1000 nM (sheet 'Samples'), CATDS: 8.8411635671529196E-2; n = 1
# [8] = system: CLK4; conditions: read-out: apparent Kd; compound concentrations: 100 nM and 1000 nM (sheet 'Samples'), CATDS: 0.28990629676542801; n = 1
# [9] = system: GAK; conditions: read-out: apparent Kd; compound concentrations: 100 nM and 1000 nM (sheet 'Samples'), CATDS: 0.20480817101344501; n = 1
# [10] = system: JAK1; conditions: read-out: apparent Kd; compound concentrations: 100 nM and 1000 nM (sheet 'Samples'), CATDS: 8.1370183106340005E-2; n = 1
# [11] = system: PI4KB; conditions: read-out: apparent Kd; compound concentrations: 100 nM and 1000 nM (sheet 'Samples'), CATDS: 0.120056979351962; n = 1
# [12] = system: PIK3C2B; conditions: read-out: apparent Kd; compound concentrations: 100 nM and 1000 nM (sheet 'Samples'), CATDS: 8.8068304969215402E-2; n = 1
# [13] = system: TNIK; conditions: read-out: apparent Kd; compound concentrations: 100 nM and 1000 nM (sheet 'Samples'), CATDS: 8.7825927191877803E-2; n = 1
# [14] = system: CIT; conditions: read-out: apparent Kd, compound concentrations: 100 nM and 1000 nM (sheet 'Samples'), n = 1
# [15] = system: CSNK1A1; conditions: read-out: apparent Kd, compound concentrations: 100 nM and 1000 nM (sheet 'Samples'), n = 1
# [16] = system: CSNK1D; conditions: read-out: apparent Kd, compound concentrations: 100 nM and 1000 nM (sheet 'Samples'), n = 1
# [17] = system: CSNK1E; conditions: read-out: apparent Kd, compound concentrations: 100 nM and 1000 nM (sheet 'Samples'), n = 1
# [18] = system: MAPKAPK2; conditions: read-out: apparent Kd, compound concentrations: 100 nM and 1000 nM (sheet 'Samples'), n = 1
# [19] = system: PKN3; conditions: read-out: apparent Kd; compound concentrations: 100 nM and 1000 nM (sheet 'Samples'), CATDS: 0.10775551436498899; n = 1
# [20] = system: DDR1; conditions: read-out: apparent Kd; compound concentrations: 100 nM and 1000 nM (sheet 'Samples'), CATDS: 5.04347105241187E-2; n = 1
# [21] = system: DDR2; conditions: read-out: apparent Kd; compound concentrations: 100 nM and 1000 nM (sheet 'Samples'), CATDS: 3.97356163806874E-2; n = 1
# [22] = system: ERCC2; conditions: read-out: apparent Kd; compound concentrations: 100 nM and 1000 nM (sheet 'Samples'), CATDS: 0.16888440143106601; n = 1
# [23] = system: MAPK10; conditions: read-out: apparent Kd; compound concentrations: 100 nM and 1000 nM (sheet 'Samples'), CATDS: 4.34774071226985E-2; n = 1
# [24] = system: MAPK9; conditions: read-out: apparent Kd; compound concentrations: 100 nM and 1000 nM (sheet 'Samples'), CATDS: 4.6959741652320801E-2; n = 1
# [25] = system: NLK; conditions: read-out: apparent Kd; compound concentrations: 100 nM and 1000 nM (sheet 'Samples'), CATDS: 4.75025353654299E-2; n = 1
# [26] = system: RIPK2; conditions: read-out: apparent Kd; compound concentrations: 100 nM and 1000 nM (sheet 'Samples'), CATDS: 0.10770613005205; n = 1
# [27] = system: TNK1; conditions: read-out: apparent Kd; compound concentrations: 100 nM and 1000 nM (sheet 'Samples'), CATDS: 0.18410889385923901; n = 1
# [28] = system: TNK2; conditions: read-out: apparent Kd; compound concentrations: 100 nM and 1000 nM (sheet 'Samples'), CATDS: 0.19568733735508301; n = 1
# [29] = compound concentrations:100 nM and 1000 nM (sheet 'Samples')
smiles,measurement,setting,value
O=C(Nc1n[nH]c2cc(-c3ccsc3)ccc12)C1CC1 [SB-732932_KCGS],potency estimated from few doses,[1],1430 nM
same,potency estimated from few doses,[2],1820 nM
same,potency estimated from few doses,[3],2070 nM
same,potency estimated from few doses,[4]; [29],1670 nM
same,potency estimated from few doses,[5]; [29],1560 nM
Cl.O=C1Nc2ccc(-c3cccnc3)cc2C1=Cc1cc(Br)c(O)c(Br)c1 [GW2429374A],potency estimated from few doses,[6],75.2 nM
same,potency estimated from few doses,[7],766 nM
same,potency estimated from few doses,[8],56.3 nM
same,potency estimated from few doses,"[4]; compound concentrations: 100 nM and 1000 nM (sheet 'Samples'), CATDS: 7.2131324717133599E-2",1760 nM
same,potency estimated from few doses,[9],100 nM
same,potency estimated from few doses,[10],1030 nM
same,potency estimated from few doses,[11],315 nM
same,potency estimated from few doses,[12],777 nM
same,potency estimated from few doses,[13],784 nM
Cc1ccn2nc(-c3ccc(F)cc3)c(-c3ccncc3)c2c1.Cl [GW457859A],potency estimated from few doses,[14]; CATDS: 0.16560503181349201,653 nM
same,potency estimated from few doses,[15]; CATDS: 0.105298123149642,2070 nM
same,potency estimated from few doses,[16]; CATDS: 0.38029539442901,165 nM
same,potency estimated from few doses,[17]; CATDS: 0.17601881181755799,578 nM
same,potency estimated from few doses,"[5]; compound concentrations: 100 nM and 1000 nM (sheet 'Samples'), CATDS: 0.12679025336255401",1200 nM
same,potency estimated from few doses,[18]; CATDS: 0.125209165131694,1240 nM
same,potency estimated from few doses,[19],1920 nM
Nc1nccc(-c2c(-c3ccc(F)cc3)ncn2C2CCN(Cc3ccccc3)CC2)n1 [SB-219980],potency estimated from few doses,[14]; CATDS: 7.5521196037373797E-2,142 nM
same,potency estimated from few doses,[15]; CATDS: 4.0949734681157798E-2,1790 nM
same,potency estimated from few doses,[16]; CATDS: 7.5353596099526104E-2,143 nM
same,potency estimated from few doses,[17]; CATDS: 5.67501120580748E-2,362 nM
same,potency estimated from few doses,[20],584 nM
same,potency estimated from few doses,[21],2230 nM
same,potency estimated from few doses,[22],26.1 nM
same,potency estimated from few doses,[23],1230 nM
same,potency estimated from few doses,"[5]; compound concentrations: 100 nM and 1000 nM (sheet 'Samples'), CATDS: 0.113663446643848",53.6 nM
same,potency estimated from few doses,[24],814 nM
same,potency estimated from few doses,[18]; CATDS: 8.6501611072326803E-2,99.3 nM
same,potency estimated from few doses,[25],770 nM
same,potency estimated from few doses,[26],60 nM
same,potency estimated from few doses,[27],22.7 nM
same,potency estimated from few doses,[28],20.7 nM
